For 40 sequences, sensor-assay potency score (higher = more potent) results are on record in the OligoGym collection.
Note: reference of the scale not given here.

For the first assay, the target named is FGFR1. The assay is described as follows: pooled miR-30 sensor sort-seq; sequence = guide strand. As to conditions: shRNA.
As to TCTCGGTGTATGCACTTCTTGG, the sensor-assay potency score (higher = more potent) was -1.66.

Consider TTTATAGTAGTCGATGTGGTGA, for which the sensor-assay potency score (higher = more potent) is -0.221.

Consider TCTGTCACCAGGACATTCCTGG, for which the sensor-assay potency score (higher = more potent) is 0.104.

For TGAACTTCACTGTCTTGGCAGC, the sensor-assay potency score (higher = more potent) was -0.906.

TTCTTTTCCATCTTTTCTGGGG: the sensor-assay potency score (higher = more potent) is -0.274.

In turn, TTGAACTTCACTGTCTTGGCAG yielded a sensor-assay potency score (higher = more potent) of 0.751.

The sequence TCTTAAGTGAAGCACCTCCATC gave a sensor-assay potency score (higher = more potent) of -1.39.

Consider TGTAGCAGTATTCCAGCCCTGG, for which the sensor-assay potency score (higher = more potent) is -0.142.

For TAAATCTCTGGTAACGACCCTT, the sensor-assay potency score (higher = more potent) turned out to be 0.102.

The next assay addresses FHOD1. Described as above. As to conditions: shRNA.
In the case of TTCTTCGATGTCTCCATCCTCC, the sensor-assay potency score (higher = more potent) was -0.285.

Turning to TACAAACACCAACAGCAGCTTC, the sensor-assay potency score (higher = more potent) was -0.751.

Consider TCTGTCTCGGTGATCATGCGTC, for which the sensor-assay potency score (higher = more potent) was -0.332.

For TTGTAGATGCTCCTCTCGCTGG, the sensor-assay potency score (higher = more potent) was -0.582.

Regarding TAGCTTCTCAATGCCATCCTTG, the sensor-assay potency score (higher = more potent) is -0.31.

The sequence TTTGTAGATGCTCCTCTCGCTG returned a sensor-assay potency score (higher = more potent) of -1.11.

With ATGACTGTCAGCATCTCCCCGG, the sensor-assay potency score (higher = more potent) is -0.753.

In turn, TTCTACAAACACCAACAGCAGC gave a sensor-assay potency score (higher = more potent) of -1.07.

Sequence TTGCAGAGCACAATCCTCCAAC showed a sensor-assay potency score (higher = more potent) of -0.554.

Regarding TCGTAGAGCACAAGCTGCGTGC, the sensor-assay potency score (higher = more potent) is -0.434.

As for TTGTTGATGAGGGTGACCGTGT, the sensor-assay potency score (higher = more potent) was -0.769.

The target of the next assay is FH. The description is as above. As to conditions: shRNA.
With TGGATCAAGACCATAATCCTGG, the sensor-assay potency score (higher = more potent) was 0.098.

In the case of TATTGCATTAGCAATCTTTGGA, the sensor-assay potency score (higher = more potent) was determined as 0.0448.

For TAACACATTTTTAATCATCATT, the sensor-assay potency score (higher = more potent) was -1.28.

For TATTGCAGCAGCAATGTGCATT, the sensor-assay potency score (higher = more potent) was -0.245.

TTCATCAGCTTGTTGATCCTTT registered a sensor-assay potency score (higher = more potent) of 0.529.

TTTCCTTTAAGGTTGATCCATT gave a sensor-assay potency score (higher = more potent) of -0.612.

TCATATTTGTCTGAGTTCCTGA showed a sensor-assay potency score (higher = more potent) of 0.043.

TTCTATTGCAGCAGCAATGTGC returned a sensor-assay potency score (higher = more potent) of -0.565.

With TTGCTTCACACTGAGTAGGGTT, the sensor-assay potency score (higher = more potent) is -0.374.

TTTATTAACATGATCGTTGGGA returned a sensor-assay potency score (higher = more potent) of 0.847.

TTCTGTCACACCTCCAATCTTA came in with a sensor-assay potency score (higher = more potent) of -0.00125.

For TTACTTGTTGAACATAACCACT, the sensor-assay potency score (higher = more potent) was -1.14.

In turn, TTTACTTGTTGAACATAACCAC yielded a sensor-assay potency score (higher = more potent) of 0.162.

TTTGCTATCTTCATCAGACTGC yielded a sensor-assay potency score (higher = more potent) of 0.482.

As for TTGCATTAGCAATCTTTGGATC, the sensor-assay potency score (higher = more potent) is -0.818.

On to TCTTAGACCTAGCACATCCTAG, for which the sensor-assay potency score (higher = more potent) is -0.529.

For the sequence TATATGAGGATTGAGAGCTGTC, the sensor-assay potency score (higher = more potent) was 0.308.

For TTTACATTCATATTTGTCTGAG, the sensor-assay potency score (higher = more potent) was -0.0374.

TTAAAGTTCATCGTAGATCTCA came in with a sensor-assay potency score (higher = more potent) of 0.281.

In turn, TTACATTCATATTTGTCTGAGT yielded a sensor-assay potency score (higher = more potent) of 0.037.
